“And” between values parts separate entries of the source, which are not always exact repeats. Identical values can stand only once. Inconclusive results are not listed. Where a call stands in place of a potency, no number is given. The source made the active and inactive calls. The call rests on the fitted dose curve; in most records, active means well fitted cell-killing curve with a large enough effect; inconclusive means small, poorly fitted or top-dose-only effect, or effect the other way; inactive means no such curve, though single readings can be large or run the other way.
Assay: Viability qHTS for spleen associated tyrosine kinase inhibitor (SYKi) naive MV4-11 cells (AID 1963823); further: nearly all actives have a fitted effect of over 40% in size
Details: MV4-11 AML viability, CellTiter-Glo luminescence, 72 h; series mostly up to 45 µM
Outline: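 Read-out: CellTiter-Glo luminescence. Exposure: 72 hr, 37 C, 5% CO2, 95% humidity. Cells: MV4-11 without SYK inhibitor history, 500/well, qHTS format.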
Potency means the concentration at half of the fitted maximal effect.

Compound | Potency
O=C(/C=C/c1ccc(Cl)cc1)N1CCC2(CC1)CN(Cc1ccc(Cl)c(Cl)c1)C(=O)O2 | 18600 nM (active)
CCN1CCC[C@H]1CNC(=O)c1cc(S(N)(=O)=O)ccc1OC | inactive
NC(=S)N/N=C/c1cccnc1 | inactive

Assay: Viability qHTS for spleen associated tyrosine kinase inhibitor (SYKi) drug resistant MV4-11 cells (AID 1963824); further: nearly all actives have a fitted effect of over 35% in size
Details: SYKi-resistant MV4-11 viability, CellTiter-Glo, 72 h; series mostly up to 45 µM
Outline: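 SYK-inhibitor-resistant MV4-11 AML cells were seeded at 500 per well onto compound and cultured 72 hours (37 °C, 5% CO2). CellTiter-Glo was then added, and after 10 min at room temperature, luminescence gave viability.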

Compound | Potency
CCN1CCN(c2cc(-c3ccc(F)cc3)c3c(n2)CCCCCC3)CC1 | inactive
NC[C@@](O)(c1ccc(Cl)cc1)c1ccc(-c2cn[nH]c2)cc1 | 3.26 µM (active) and 6.61 µM (active)
O=c1c(-c2ccc(O)cc2)coc2c([C@@H]3O[C@H](CO)[C@@H](O)[C@H](O)[C@H]3O)c(O)ccc12 | inactive
CC(C)(O)CC[C@@H](O)[C@](C)(O)[C@H]1CC[C@@]2(O)C3=CC(=O)[C@@H]4C[C@@H](O)[C@@H](O)C[C@]4(C)[C@H]3CC[C@]12C | inactive
Cc1cccc(C)c1NC(=O)c1ccccc1C(=O)O | inactive
COc1ccccc1C(=O)Nc1cc2c(cc1N1CCCCC1)n(C)c(=O)n2C | 14.8 µM (active)
CN1CCN(c2ccc3nc(-c4cc(C(C)(C)C)c(OCCCC(=O)NCCCN=[N+]=[N-])c(C(C)(C)C)c4)[nH]c3c2)CC1 | 5.25 µM (active)
CC(=O)NC(CS)C(=O)O (stereo unspecified) | inactive
C[C@]12CCC(=O)C=C1CC[C@@H]1[C@@H]2C(=O)C[C@@]2(C)[C@H]1CC[C@]2(O)C(=O)CO | inactive
CN1C(C)(C)CCCC1(C)C | inactive
N#Cc1ccc(COC[C@H]2O[C@@H](n3c(NCc4ccc(Cl)c(Cl)c4)nc4c(N)ncnc43)[C@H](O)[C@@H]2O)cc1 | 2.52 µM (active) and 3.32 µM (active)
CC(=O)Nc1ccc(OC(=O)c2ccccc2OC(C)=O)cc1 | inactive
O=C(O)CCC(=O)Nc1ccc(S(=O)(=O)Nc2nccs2)cc1 | inactive
COc1ccccc1OCC(O)CO (stereo unspecified) | inactive
O=C(CCc1ccc(O)cc1)c1c(O)cc(O)cc1O[C@@H]1O[C@H](CO)[C@@H](O)[C@H](O)[C@H]1O | inactive
CN(C)c1cc(NC(=O)CNC(C)(C)C)c(O)c2c1C[C@H]1C[C@H]3[C@H](N(C)C)C(=O)C(C(N)=O)=C(O)[C@]3(O)C(=O)C1=C2O | inactive
CC(C)N(CCCNC(=O)Nc1ccc(C(C)(C)C)cc1)C[C@H]1O[C@@H](n2cc(Br)c3c(N)ncnc32)[C@H](O)[C@@H]1O | 18.4 µM (active) and 7.42 µM (active)

Compound | Potency
c1ccc(CN(CC2=NCCN2)c2ccccc2)cc1 | inactive
CC1(C)OC2=C(C(=O)c3ccccc3C2=O)[C@H](NCc2ccccc2)[C@@H]1O | 2.63 µM (active)
NCC1CCN(c2nccc(-c3ccc4ccccc4c3)n2)CC1 | 1.16 µM (active)
Brc1c(NC2=NCCN2)ccc2nccnc12 | inactive
Cc1oc(=O)oc1COC(=O)[C@@H]1N2C(=O)[C@@H](NC(=O)[C@H](N)c3ccccc3)[C@H]2SC1(C)C | inactive
CCc1cc(C(N)=O)ccc1-n1nc(C(C)C)c2c(-n3cnc(-c4cnn(C)c4)c3)ccnc21 | 0.59 µM (active)
Cc1ccc2cc(-c3c(C)ccc(C(=O)c4c(-c5ccccc5)n(C)n(-c5ccccc5)c4=O)c3N)ccc2n1 | 9.34 µM (active)
CCN(CC)CC(=O)OCC(=O)[C@@]1(O)CC[C@H]2[C@@H]3CCC4=CC(=O)CC[C@]4(C)[C@H]3[C@@H](O)C[C@@]21C | inactive
COc1cc([C@@H]2c3cc4c(cc3[C@@H](O[C@@H]3O[C@@H]5CO[C@@H](c6cccs6)O[C@H]5[C@H](O)[C@H]3O)[C@H]3COC(=O)[C@H]23)OCO4)cc(OC)c1O | 0.0742 µM (active)
O=C1Nc2nc(-c3c(O)cccc3OCC3CC3)cc([C@@H]3CCCNC3)c2CO1 | 4.11 µM (active) and 5.25 µM (active)
COc1ccc(-c2cc(C(O)C3CCCCN3)c3ccccc3n2)cc1 (stereo unspecified) | 1.66 µM (active)
Cc1[nH]c2ccc(F)cc2c1-c1nc2c3cccnc3c3ncccc3c2[nH]1 | 0.184 µM (active)
COCCOc1cnc2ccn([C@H](C)c3nnc4c(F)cc(-c5cnn(C)c5)cn34)c(=O)c2c1 | inactive
CCCCNc1ncc2c(-c3ccc(F)cc3)nn(CC3CCC(N)CC3)c2n1 (stereo unspecified) | 0.0112 µM (active)
CNCc1ccc(-c2cc(-c3nc(-c4ccc(S(=O)(=O)C(C)C)cc4)cnc3N)on2)cc1 | 0.326 µM (active)
CCCCOC(=O)CC(CC(=O)OCCCC)(OC(C)=O)C(=O)OCCCC | inactive

Reference: PubChem BioAssay (NCATS)
